Data on 8 molecules can be found in PubChem BioAssay (NCI).

About 83,000 compounds went through this panel and 20% of them were active in at least one assay; those are over-represented in the sample as a whole.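 Cells were grown in 96-well plates and exposed to the test compound at a single concentration for 48 hours; results are reported as percent growth, with values below 10 considered active.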 Unmarked numbers belong to inactive results. Activity calls are given as the source filed them.

Test systems include NCI-H23 lung; NCI-H226 lung; NCI-H322M lung; HOP-62 NSCLC; NCI-H460 lung; HOP-92 NSCLC; NCI-H522 lung; A549/ATCC NSCLC; 786-0 renal; COLO 205 colon; DU-145 prostate; K-562 leukemia; MALME-3M melanoma; MDA-MB-231 breast; SF-268 CNS; SF-295 CNS; SF-539 CNS; UACC-257 melanoma; M14 melanoma.
What all share (assay): NCI-60 one-dose screen, 48 h (100 = growth as untreated, 0 = no growth, -100 = all killed)
Details in all cases: 10 µM unless noted

As to `Cc1ccccc1-c1cc(Cc2ccc(F)cc2)c(=O)[nH]n1`, the growth in the test on NCI-H23 lung was 98.3%; in the test with NCI-H226 lung, 105%; with NCI-H322M lung, 94.3%; in the test with HOP-62 NSCLC it was 95%; with NCI-H460 lung it was 107%; in the test with HOP-92 NSCLC, 99.8%. For the same molecule, the growth is 95.1% in the test on NCI-H522 lung; 33.4% in the test with A549/ATCC NSCLC; 111% in the test with 786-0 renal; 108% in the test with COLO 205 colon; 130% with DU-145 prostate; 84.8% in the test with K-562 leukemia. Moreover, the growth in the test on MALME-3M melanoma was 88%; with MDA-MB-231 breast it was 109%; with SF-268 CNS it was 94.6%; in the test on SF-295 CNS it was 123%; in the test on SF-539 CNS it was 94.2%; in the test on UACC-257 melanoma it was 137%. In the test with M14 melanoma, the growth was 118%.
In the case of `COc1cc(/C=C/C(=O)c2ccc(Nc3ncnc4ccccc34)cc2)cc(OC)c1`, the growth in the test with NCI-H23 lung was 72%; with NCI-H226 lung it was 80.2%; in the test with NCI-H322M lung, 76%; in the test with HOP-62 NSCLC, 139%; in the test on NCI-H460 lung, 81.4%; with HOP-92 NSCLC, 87.3%. The growth in the test with NCI-H522 lung was 71.4%; in the test with A549/ATCC NSCLC, 41.2%; with 786-0 renal, 52.1%; in the test on COLO 205 colon it was 151%; with DU-145 prostate it was 71.7%; with K-562 leukemia, 4.61% (active). Moreover, the growth was 106% in the test on MALME-3M melanoma; 82.9% in the test with MDA-MB-231 breast; 38.1% with SF-268 CNS; 60.8% in the test with SF-295 CNS; 71.6% in the test on SF-539 CNS; 93.5% in the test with UACC-257 melanoma. For the same molecule, the growth with M14 melanoma was 24.7%.
As to `O=C1NC(=O)C(=Cc2cn(Cc3ccccn3)c3ccccc23)C(=O)N1`, the growth in the test on NCI-H23 lung is 103%; with NCI-H226 lung it was 79.7%; with NCI-H322M lung, 105%; with HOP-62 NSCLC, 92.7%; with NCI-H460 lung, 11.9%; in the test on HOP-92 NSCLC, 95.8%. The growth with NCI-H522 lung is 92.6%; in the test with A549/ATCC NSCLC, 76.3%; in the test on 786-0 renal it was 100%; with COLO 205 colon, 54.4%; in the test on DU-145 prostate, 110%; in the test with K-562 leukemia, 76.4%. The growth in the test on MALME-3M melanoma is 101%; in the test on MDA-MB-231 breast, 108%; in the test on SF-268 CNS, 93.7%; in the test on SF-295 CNS, 79.5%; with SF-539 CNS it was 94.5%; in the test with UACC-257 melanoma, 103%. The growth in the test with M14 melanoma is 99.7%.
With `COc1cccc2c1C(=O)c1c(O)c3c(c(O)c1C2=O)C[C@@](O)(C(=O)CO)C[C@@H]3O[C@H]1C[C@H](N)[C@@H](O)[C@H](C)O1`, the growth in the test with NCI-H23 lung was -25% (active); in the test with NCI-H226 lung, -41.8% (active); with NCI-H322M lung it was 13.6%; in the test on HOP-62 NSCLC, -18% (active); with NCI-H460 lung it was 1.64% (active); in the test on HOP-92 NSCLC, -26% (active). Moreover, the growth in the test with NCI-H522 lung was -55.2% (active); in the test with A549/ATCC NSCLC, -22.5% (active); in the test with 786-0 renal it was 12.1%; with COLO 205 colon, -86.6% (active); with DU-145 prostate, -26.8% (active); in the test with K-562 leukemia, 1.44% (active). The growth in the test with MALME-3M melanoma is -50.7% (active); with MDA-MB-231 breast, 1.94% (active); in the test on SF-268 CNS, -15.4% (active); with SF-295 CNS, -16.1% (active); with SF-539 CNS it was -23.9% (active); in the test on UACC-257 melanoma, -49.3% (active). The growth in the test on M14 melanoma was -47.4% (active).
Regarding `COc1ccc(C(O)c2cc3c(N)c(C(=O)Nc4cccc(Br)c4C)sc3nc2C)cc1` (configuration not stated), the growth in the test on NCI-H23 lung is 32.1%; with NCI-H226 lung it was 56.9%; in the test with NCI-H322M lung, 46.1%; with HOP-62 NSCLC, 36.5%; in the test with NCI-H460 lung, -2.32% (active); in the test on HOP-92 NSCLC, 61.5%. The growth in the test on NCI-H522 lung was -32.7% (active); in the test on A549/ATCC NSCLC, 20.5%; in the test on 786-0 renal, 37.6%; in the test on COLO 205 colon, -7.14% (active); in the test on DU-145 prostate, 9.81% (active); in the test with K-562 leukemia, 5.92% (active). Further, the growth in the test on MALME-3M melanoma was 47.3%; with MDA-MB-231 breast, 5.97% (active); with SF-268 CNS, 30.1%; in the test with SF-295 CNS it was 18.5%; with SF-539 CNS, -3.14% (active); in the test on UACC-257 melanoma it was 47.8%. In addition, the growth in the test with M14 melanoma is 18.9%.
Take `O=[N+]([O-])c1cccc(-c2nc(-c3ccc(Cl)cc3Cl)cn2-c2ccccc2)c1`: the growth in the test on NCI-H23 lung is 20.8%; with NCI-H226 lung, 18%; in the test on NCI-H322M lung, 157%; in the test with HOP-62 NSCLC, -75.4% (active); in the test on NCI-H460 lung, -76.4% (active); in the test with HOP-92 NSCLC it was 12.6%. The growth in the test with NCI-H522 lung was 12.8%; with A549/ATCC NSCLC, -32.9% (active); with 786-0 renal, -99.5% (active); in the test with COLO 205 colon, -36.5% (active); in the test with DU-145 prostate it was -80.1% (active); in the test with K-562 leukemia, 43.5%. The growth with MALME-3M melanoma is 128%; in the test with MDA-MB-231 breast it was -14.6% (active); in the test with SF-268 CNS, 0.437% (active); in the test with SF-295 CNS, -74.3% (active); in the test on SF-539 CNS it was 23.6%; in the test on UACC-257 melanoma, -63.6% (active). Also, the growth in the test with M14 melanoma is -71.6% (active).
In the case of `COc1ccc(-c2nc(N/N=C/c3c[nH]c4ccccc34)nc(N3CCOCC3)c2C#N)cc1`, the growth with NCI-H23 lung is 111%; in the test with NCI-H226 lung, 105%; in the test on NCI-H322M lung it was 94.1%; with HOP-62 NSCLC, 105%; with NCI-H460 lung it was 82.8%; in the test on HOP-92 NSCLC, 69.1%. Also, the growth in the test on NCI-H522 lung is 99.7%; in the test on A549/ATCC NSCLC it was 92.4%; in the test with 786-0 renal it was 45.9%; in the test on COLO 205 colon, 78.5%; with DU-145 prostate it was 79.7%; in the test with K-562 leukemia, 38%. For the same molecule, the growth in the test with MALME-3M melanoma was 80.3%; in the test with MDA-MB-231 breast it was 72.4%; in the test with SF-268 CNS it was 95.5%; with SF-295 CNS, 68.2%; with SF-539 CNS it was 67.6%; in the test with UACC-257 melanoma it was 21.4%. Further, the growth in the test with M14 melanoma is 88.5%.
Turning to `c1ccc(CCSc2ncnc3nc[nH]c23)cc1`, the growth with NCI-H23 lung is 96.8%; in the test with NCI-H226 lung it was 86.6%; in the test with NCI-H322M lung it was 113%; with HOP-62 NSCLC, 103%; in the test with NCI-H460 lung it was 82%; in the test on HOP-92 NSCLC it was 110%. Also, the growth with NCI-H522 lung is 0.492% (active); in the test on A549/ATCC NSCLC it was 77.3%; in the test on 786-0 renal, 102%; with COLO 205 colon, 90.1%; in the test with DU-145 prostate, 108%; in the test with K-562 leukemia it was 72.4%. Also, the growth in the test with MALME-3M melanoma was 106%; in the test on MDA-MB-231 breast, 85.2%; in the test on SF-268 CNS, 103%; with SF-295 CNS it was 75.6%; in the test on SF-539 CNS, 84.8%; in the test with UACC-257 melanoma, 46.2%. Also, the growth with M14 melanoma was 97.5%.
